Test results: PubChem BioAssay (NCATS)
Inconclusive results are not listed. Active and inactive are the calls of the source. Unless noted, calls come from the whole dose curve; as a rule, active = well fitted curve in the direction sought with a large enough effect; inconclusive = small, poorly fitted or top-dose-only effect, or another doubt; inactive = no such curve, though single readings can be large; an effect the other way counts as inactive or inconclusive.

Tests used:
[1] = molecular target: Calcium and integrin-binding protein 1 (Homo sapiens) (UniProt Q99828); test: Primary qHTS for Identification of Calcium Integrin Binding Protein 1 (CIB1) Competitor (AID 1508620);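 note: GST tagged CIB1 binding a fluorescein labelled alphaIIb integrin peptide tracer; top concentration of the series differs between compounds; % is set by controls: 0 for no effect and ±100 for the full control effect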
Calcium and integrin-binding protein 1 (Homo sapiens), sequence (Q99828 whole entry, looked up): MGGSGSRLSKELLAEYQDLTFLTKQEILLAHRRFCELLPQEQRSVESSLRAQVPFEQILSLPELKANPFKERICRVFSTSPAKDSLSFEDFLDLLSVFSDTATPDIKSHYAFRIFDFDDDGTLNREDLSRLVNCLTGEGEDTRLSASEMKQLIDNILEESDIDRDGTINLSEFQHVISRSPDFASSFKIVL
Outline: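 CIB1-GST (1 uM final) and compound incubated 15 min at room temperature before adding FITC-alphaIIb peptide tracer (100 nM final). Competition for binding read by fluorescence polarization (ex 480, em 540) after another 15 min at room temperature.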

[2] = molecular target: Lysosomal acid glucosylceramidase (Homo sapiens) (UniProt P04062); test: Glucocerebrosidase-p2 (AID 348; in the data active = potency below about 10 µM; note: potency is the fitted concentration of half-maximal effect); conditions: purified GBA, blue fluorogenic substrate, 40 min
Lysosomal acid glucosylceramidase (Homo sapiens), sequence (P04062 whole entry, looked up): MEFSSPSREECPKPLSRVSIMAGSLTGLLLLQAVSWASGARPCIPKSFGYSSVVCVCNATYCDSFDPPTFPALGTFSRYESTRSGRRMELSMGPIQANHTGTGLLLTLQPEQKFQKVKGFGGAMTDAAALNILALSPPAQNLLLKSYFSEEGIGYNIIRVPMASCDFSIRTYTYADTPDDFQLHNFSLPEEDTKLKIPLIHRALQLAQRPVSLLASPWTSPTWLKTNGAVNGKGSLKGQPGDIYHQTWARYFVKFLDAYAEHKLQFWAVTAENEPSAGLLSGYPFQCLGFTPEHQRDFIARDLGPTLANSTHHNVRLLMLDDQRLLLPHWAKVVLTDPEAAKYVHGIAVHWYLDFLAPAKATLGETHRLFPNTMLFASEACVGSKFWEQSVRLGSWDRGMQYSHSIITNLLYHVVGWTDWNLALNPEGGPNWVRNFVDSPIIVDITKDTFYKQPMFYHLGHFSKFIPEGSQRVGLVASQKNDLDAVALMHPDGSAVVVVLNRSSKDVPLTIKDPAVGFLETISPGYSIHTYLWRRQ
Outline: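 Compounds titrated from 0.6 nM upwards against 0.2 nM enzyme in pH 5.9 citric acid/KH2PO4, taurocholate, tween-20; blue fluorogenic substrate 80 uM, 40 min room temperature, stopped and read Ex 365/Em 440 for AC50.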

[3] = molecular target: Cytochrome P450 1A2 (Homo sapiens) (UniProt P05177); test: p450-cyp1a2 (AID 410; calls by dose curve; note: potency is the fitted concentration of half-maximal effect;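 for activity change, negative = inhibition: -100% = full effect of reference inhibitor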)
Cytochrome P450 1A2 (Homo sapiens), sequence (P05177 whole entry, looked up): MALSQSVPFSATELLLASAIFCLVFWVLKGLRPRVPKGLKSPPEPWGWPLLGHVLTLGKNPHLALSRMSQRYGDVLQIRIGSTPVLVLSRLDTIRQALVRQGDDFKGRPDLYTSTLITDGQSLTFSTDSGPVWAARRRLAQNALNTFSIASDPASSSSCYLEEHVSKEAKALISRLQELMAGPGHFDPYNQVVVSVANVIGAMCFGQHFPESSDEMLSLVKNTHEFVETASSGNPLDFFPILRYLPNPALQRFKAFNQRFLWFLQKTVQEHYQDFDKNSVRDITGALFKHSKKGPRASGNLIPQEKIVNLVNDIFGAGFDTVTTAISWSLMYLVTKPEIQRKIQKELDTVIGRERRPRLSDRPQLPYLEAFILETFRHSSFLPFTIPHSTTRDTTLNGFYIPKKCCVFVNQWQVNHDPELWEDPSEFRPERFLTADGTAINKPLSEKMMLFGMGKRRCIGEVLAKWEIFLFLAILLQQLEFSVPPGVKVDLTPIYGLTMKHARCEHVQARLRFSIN
Outline: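 Inhibition was calculated relative to 57 uM furafylline (full inhibition). The reaction used human CYP1A2 at 20nM with Luciferin-ME at its Km, 100uM, driven by an NADPH-regenerating system for 60 min at room temperature.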

[4] = Stat Signaling Pathway (AID 446; active = well fitted curve in either direction with a large enough effect, not every such curve was filed as active;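 note: ME-180 cervical cancer cells given 40 pM IL-6 alongside compound; SIE-controlled beta-lactamase reporter measured as 460/530 nm FRET emission ratio; % is set by controls: 0 for no effect and ±100 for the full control effect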); conditions: ME-180 (cervical carcinoma) SIE beta-lactamase reporter, IL-6 stimulated, 5 h; at 7.69 µM (top of the series) unless noted
Outline: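 IL-6/STAT signaling read in ME-180 cells via an SIE beta-lactamase reporter. Stimulus was 40 pM IL-6 (its AC50) for 5 hrs, so both activation and inhibition register.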

[5] = molecular target: Glucocorticoid receptor (Homo sapiens) (UniProt P04150); test: GR-EFC Redistribution (AID 451; calls by dose curve; note: potency is the fitted concentration of half-maximal effect); conditions: CHO-K1 GR-EFC translocation, beta-gal luminescence, 2 h
Glucocorticoid receptor (Homo sapiens), sequence (P04150 whole entry, looked up, the tested form may be a part): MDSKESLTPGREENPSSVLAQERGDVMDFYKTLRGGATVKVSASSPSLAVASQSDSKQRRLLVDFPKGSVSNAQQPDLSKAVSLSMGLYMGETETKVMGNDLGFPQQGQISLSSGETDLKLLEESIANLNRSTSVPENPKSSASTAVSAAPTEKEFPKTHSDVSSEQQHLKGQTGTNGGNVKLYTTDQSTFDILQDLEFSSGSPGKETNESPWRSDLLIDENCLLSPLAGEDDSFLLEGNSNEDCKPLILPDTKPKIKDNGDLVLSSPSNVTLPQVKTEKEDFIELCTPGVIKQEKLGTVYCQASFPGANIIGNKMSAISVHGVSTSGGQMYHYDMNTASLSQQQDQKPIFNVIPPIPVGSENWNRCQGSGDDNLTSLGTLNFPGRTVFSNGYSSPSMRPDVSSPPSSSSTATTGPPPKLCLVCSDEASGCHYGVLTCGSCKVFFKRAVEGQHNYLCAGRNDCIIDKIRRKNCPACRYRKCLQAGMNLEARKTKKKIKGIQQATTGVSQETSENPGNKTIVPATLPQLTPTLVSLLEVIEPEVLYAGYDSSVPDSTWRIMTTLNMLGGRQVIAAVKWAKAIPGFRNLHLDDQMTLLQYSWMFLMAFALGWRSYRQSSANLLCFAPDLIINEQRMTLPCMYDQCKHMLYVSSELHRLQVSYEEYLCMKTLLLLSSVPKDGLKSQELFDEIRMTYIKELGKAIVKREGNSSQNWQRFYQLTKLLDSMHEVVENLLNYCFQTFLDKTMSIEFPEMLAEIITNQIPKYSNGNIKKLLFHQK
Outline: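 Translocation of GR-ED fusion to nuclear EA restores b-gal, read by luminescence after 1 h room-temperature detection. Engineered CHO-K1 biosensor cells, 1,000/well, exposed 2 h at 37 C to titrations up to 46 uM final.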

[6] = molecular target: Mitogen-activated protein kinase 10 (Mus musculus) (UniProt Q61831); test: JNK3 AlphaScreen Assay (AID 530; active = well fitted curve in either direction with a large enough effect, not every such curve was filed as active;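 note: kinase came from lysate of stimulated human HepG2 cells; signal reports phosphorylation of biotinylated GST-cJun 1-79 at Ser73 with 10 µM ATP; % is set by controls: 0 for no effect and ±100 for the full control effect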)
Outline: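 Room-temperature AlphaScreen kinase assay; pre-activated HepG2 lysate as JNK3 source, biotin-GST-cJun(1-79) substrate, 10 uM ATP, compound 15 min preincubation.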

[7] = molecular target: 3',5'-cyclic-AMP phosphodiesterase 4B (Homo sapiens) (UniProt Q07343); test: qHTS Assay for Inhibitors of PDE-IV (AID 607; active = well fitted activation curve with a large enough effect in the main read-out, with a control signal flat, not every such curve was filed as active; note: % of control where 0% means no effect)
3',5'-cyclic-AMP phosphodiesterase 4B (Homo sapiens), sequence (Q07343 whole entry, looked up): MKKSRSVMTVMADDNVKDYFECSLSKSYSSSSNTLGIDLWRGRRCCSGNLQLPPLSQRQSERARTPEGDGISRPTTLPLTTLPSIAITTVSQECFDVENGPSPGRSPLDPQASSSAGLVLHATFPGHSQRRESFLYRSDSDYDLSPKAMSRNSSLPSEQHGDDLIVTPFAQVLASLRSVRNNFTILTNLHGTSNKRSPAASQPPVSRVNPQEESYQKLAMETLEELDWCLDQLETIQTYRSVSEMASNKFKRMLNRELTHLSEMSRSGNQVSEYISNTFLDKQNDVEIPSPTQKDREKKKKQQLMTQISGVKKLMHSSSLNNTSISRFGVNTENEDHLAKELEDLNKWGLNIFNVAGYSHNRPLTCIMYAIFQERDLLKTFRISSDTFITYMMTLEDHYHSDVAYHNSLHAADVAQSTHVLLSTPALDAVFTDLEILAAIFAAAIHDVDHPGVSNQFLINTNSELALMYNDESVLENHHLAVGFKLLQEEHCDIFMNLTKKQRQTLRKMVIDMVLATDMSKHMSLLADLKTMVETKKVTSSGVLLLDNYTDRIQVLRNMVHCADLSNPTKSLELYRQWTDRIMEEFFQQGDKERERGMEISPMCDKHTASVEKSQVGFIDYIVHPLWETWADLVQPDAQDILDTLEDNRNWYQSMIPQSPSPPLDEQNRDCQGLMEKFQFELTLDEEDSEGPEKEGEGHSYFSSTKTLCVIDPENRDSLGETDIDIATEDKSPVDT
Outline: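 Live HEK293 cells with a modified cyclic nucleotide-gated (CNG) channel report intracellular cAMP via membrane-potential dye fluorescence (ex 535/em 590 nm). Endogenous PDE-IV was targeted. Compounds were tested at up to 22.9 uM final; RO 20-1724 100 uM served as control.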

[8] = molecular target: Cytochrome P450 2D6 (Homo sapiens) (UniProt P10635); test: qHTS Assay for Inhibitors and Substrates of Cytochrome P450 2D6 (AID 891); note: potency is the fitted concentration of half-maximal effect; nearly all actives have a fitted effect of over 60% in size
Cytochrome P450 2D6 (Homo sapiens), sequence (P10635 whole entry, looked up): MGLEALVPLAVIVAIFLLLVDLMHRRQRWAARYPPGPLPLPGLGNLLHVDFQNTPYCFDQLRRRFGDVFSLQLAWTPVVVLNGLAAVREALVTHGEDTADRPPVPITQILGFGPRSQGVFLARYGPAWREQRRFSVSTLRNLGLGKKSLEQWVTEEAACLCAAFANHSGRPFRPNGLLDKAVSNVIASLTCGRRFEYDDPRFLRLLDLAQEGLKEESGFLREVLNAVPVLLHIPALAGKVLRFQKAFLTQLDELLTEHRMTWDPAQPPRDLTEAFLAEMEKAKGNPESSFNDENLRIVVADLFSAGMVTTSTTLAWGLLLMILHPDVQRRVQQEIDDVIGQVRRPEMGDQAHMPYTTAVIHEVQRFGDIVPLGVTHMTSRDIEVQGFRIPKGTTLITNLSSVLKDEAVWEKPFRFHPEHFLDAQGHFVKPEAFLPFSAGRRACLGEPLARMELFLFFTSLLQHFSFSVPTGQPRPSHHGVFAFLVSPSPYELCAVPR
Outline: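 Human CYP2D6 (5 nM) with 30 uM Luciferin-ME EGE (at Km) in 100 mM KPO4, compound preincubated 10 min, then NADPH regeneration system for 60 min at room temperature. Luciferin read by luminescence; normalized to 1.43 uM quinidine.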

[9] = qHTS profiling for inhibitors of Plasmodium falciparum (3D7) proliferation (AID 743322);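 note: infected erythrocytes exposed to compound for 72 h before lysis; 100% = DMSO vehicle wells and 0% = 0.29 µM artemisinin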; conditions: P. falciparum 3D7 proliferation; at 28.7 µM (top of the series)
Outline: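 Erythrocytes infected with P. falciparum (0.3% parasitemia, 2.5% hematocrit) incubated with compounds 72 h at 37 C, 5% CO2. Lysis with saponin/Triton buffer containing SYBR Green I, overnight at room temperature in the dark; DNA fluorescence (485/535 nm) normalised to 0.29 uM artemisinin and DMSO.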

[10] = qHTS profiling for inhibitors of Plasmodium falciparum (DD2) proliferation (AID 743323; call rule not given here); conditions: lower = more inhibition; at 28.7 µM (top of the series)
Outline: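 Parasite proliferation measured via DNA-dye fluorescence, as uninfected erythrocytes lack DNA. Cultures at 0.3% parasitemia and 2.5% hematocrit incubated 72 h with compound; signal scaled between vehicle and 0.29 uM artemisinin wells.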

[11] = qHTS profiling for inhibitors of Plasmodium falciparum (HB3) proliferation (AID 743324); conditions: Plasmodium falciparum HB3 blood-stage proliferation; at 28.7 µM (top of the series);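 note: 100% = DMSO vehicle wells and 0% = artemisinin-treated control wells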
Outline: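 P. falciparum HB3 grown in erythrocytes (0.3% parasitemia, 2.5% hematocrit final) with compound for 72 h at 37 C, 5% CO2. Parasite DNA detected by SYBR Green after saponin/triton lysis overnight; normalized to 0.29 uM artemisinin and DMSO.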

[12] = Primary qHTS for small molecule stabilizers of the endoplasmic reticulum resident proteome: Secreted ER Calcium Modulated Protein (SERCaMP) assay (AID 1508630); note: % is set by controls: 0 for no effect and ±100 for the full control effect
Outline: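 GLuc-SERCaMP-expressing SH-SY5Y cells, pretreated 16 h with compound, are challenged with thapsigargin to empty ER calcium stores; after 4 h, coelenterazine is added directly to the medium and luminescence is imaged.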

[13] = molecular target: Glucocorticoid receptor (Homo sapiens) (UniProt P04150); test: GR-GFP Redistribution (AID 450;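 active = compounds whose dose series gives a full or clear partial fitted curve of increased nuclear translocation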; note: potency is the fitted concentration of half-maximal effect); conditions: U2OS GR-GFP nuclear translocation, laser cytometry, 2 h
[14] = molecular target: Cytochrome P450 2C9 (Homo sapiens) (UniProt P11712); test: qHTS Assay for Inhibitors and Substrates of Cytochrome P450 2C9 (AID 883); note: potency is the fitted concentration of half-maximal effect; nearly all actives have a fitted effect of over 60% in size
Outline: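 Turnover of Luciferin-H (100uM, KM) by 10nM human CYP2C9 was measured over 60 min at 37C with NADPH regeneration; inhibitors and some substrates reduce luminescence. Data normalized to sulphaphenazole 57uM.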

[15] = molecular target: Cytochrome P450 3A4 (Homo sapiens) (UniProt P08684); test: qHTS Assay for Inhibitors and Substrates of Cytochrome P450 3A4 (AID 884); note: potency is the fitted concentration of half-maximal effect; nearly all actives have a fitted effect of over 50% in size
Cytochrome P450 3A4 (Homo sapiens), sequence (P08684 whole entry, looked up): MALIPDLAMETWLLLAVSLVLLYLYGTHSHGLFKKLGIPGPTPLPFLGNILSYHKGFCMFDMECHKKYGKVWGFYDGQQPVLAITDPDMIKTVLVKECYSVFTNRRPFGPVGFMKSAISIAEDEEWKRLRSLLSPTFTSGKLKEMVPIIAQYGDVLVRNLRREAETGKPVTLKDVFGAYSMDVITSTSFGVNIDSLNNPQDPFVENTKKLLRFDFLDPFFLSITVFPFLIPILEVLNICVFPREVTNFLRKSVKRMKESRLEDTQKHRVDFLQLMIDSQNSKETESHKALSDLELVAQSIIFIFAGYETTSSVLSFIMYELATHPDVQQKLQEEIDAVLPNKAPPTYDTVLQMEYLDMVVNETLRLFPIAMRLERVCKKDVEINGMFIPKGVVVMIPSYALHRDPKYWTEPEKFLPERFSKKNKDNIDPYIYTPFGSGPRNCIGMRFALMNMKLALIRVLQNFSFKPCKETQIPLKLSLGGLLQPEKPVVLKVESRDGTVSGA
Outline: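 20 nM human CYP3A4 with 25 uM Luciferin-PPXE (at KM) in 200 mM KPO4, preincubated 10 min with compound; NADPH regeneration started a 60 min RT reaction. Luciferin detected by luminescence, normalized to 57 uM ketoconazole as full inhibition.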

[16] = molecular target: Cytochrome P450 3A4 (Homo sapiens) (UniProt P08684); test: qHTS Assay for Activators of Cytochrome P450 3A4 (AID 885); note: nearly all actives have a fitted effect of over 65% in size
Outline: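 Quantitative HTS format: compounds preincubated with 20nM human CYP3A4 and Luciferin-PPXE substrate at KM, reaction started by NADPH regeneration, stopped after 60 min, luciferase luminescence read 20 min later.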

[17] = molecular target: Cytochrome P450 2C19 (Homo sapiens) (UniProt P33261); test: qHTS Assay for Inhibitors and Substrates of Cytochrome P450 2C19 (AID 899); note: potency is the fitted concentration of half-maximal effect; nearly all actives have a fitted effect of over 60% in size
Cytochrome P450 2C19 (Homo sapiens), sequence (P33261 whole entry, looked up): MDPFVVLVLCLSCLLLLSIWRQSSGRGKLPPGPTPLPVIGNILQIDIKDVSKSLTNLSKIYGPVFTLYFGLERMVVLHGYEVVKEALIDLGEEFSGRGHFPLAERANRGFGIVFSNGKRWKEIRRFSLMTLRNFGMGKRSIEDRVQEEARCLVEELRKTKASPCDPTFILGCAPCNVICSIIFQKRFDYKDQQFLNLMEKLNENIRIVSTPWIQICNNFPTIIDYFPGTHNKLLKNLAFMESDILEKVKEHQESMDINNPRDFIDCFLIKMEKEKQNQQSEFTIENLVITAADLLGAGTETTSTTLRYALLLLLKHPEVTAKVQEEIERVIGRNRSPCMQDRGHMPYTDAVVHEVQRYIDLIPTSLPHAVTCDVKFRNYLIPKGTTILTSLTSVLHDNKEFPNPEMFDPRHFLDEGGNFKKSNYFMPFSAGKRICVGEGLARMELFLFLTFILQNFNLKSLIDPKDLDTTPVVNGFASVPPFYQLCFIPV
Outline: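 Reactions contain 5nM enzyme, 10uM Luciferin-H EGE (KM) and 50mM KPO4; compound preincubates 10 min at 37C, NADPH regeneration starts turnover for 60 min. Luminescence after detection reagent gives activity.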

[18] = Confirmation and Secondary Assay for Modulators of Hemoglobin Beta Chain Splicing at IVS2 654 locus (AID 910);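 note: HeLa cells stably carrying EGFP split by mutant beta-globin IVS2-654 intron; per-well total GFP intensity by laser scanning cytometry after 2-day treatment; % of control where 0% means no effect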
Outline: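 Readout: per-well total peak green fluorescence (488 nm ex, 500–520 nm em) from objects 5–250 µm, reflecting correct splicing of an EGFP-654 reporter. Compounds were applied for 2 days at 37 °C to overnight-plated HeLa EGFP-654 cells; controls were DMSO and 500 nM IVS2-654 PNA.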

[19] = Confirmation and Secondary Assay for Modulators of Hemoglobin Beta Chain Splicing at IVS2 705 locus (AID 930);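 note: HeLa cells stably expressing the EGFP-705 splicing reporter; GFP fluorescence per well restored by corrected splicing of the IVS2-705 intron in EGFP; % of control where 0% means no effect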
Outline: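 HeLa IVS2-705 EGFP reporter cells, 500/well, compound 2 d at 37C; correct splicing yields fluorescent EGFP. Control: 500 nM antisense PNA. Read-out: total peak GFP intensity.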

[20] = qHTS Assay for Lipid Storage Modulators (AID 1519; calls by dose curve); conditions: Drosophila S3 cells, BODIPY lipid droplet/cell ratio, laser cytometry, cells loaded with oleic acid; for activity change, negative = inhibition: at 57.5 µM (top of the series)
Outline: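 Cells seeded at 5,000 per well were treated with compounds over a concentration series and loaded with oleic acid (400 uM, as added). Lipid droplet fluorescence (488 nm excitation, 500-530 nm channel) was read by laser-scanning cytometry and normalized to 20 uM Triacsin C.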

[21] = NFAT Signaling Pathway (AID 444; active = well fitted curve in either direction with a large enough effect, not every such curve was filed as active); conditions: Jurkat NFAT-bla M1, carbachol, beta-lactamase ratio, 5 h; at 7.69 µM (top of the series) unless noted
Outline: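 Read-out: CCF4 FRET ratio (460 nm/530 nm) after 1 h RT dye loading, used for %activity and AC50 from titration series. Cells: Jurkat NFAT-β-lactamase/M1 line, treated with compound plus 1 uM carbachol for 5 h, 37 °C.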

[22] = molecular target: Dual specificity protein kinase CLK4 (Homo sapiens) (UniProt Q9HAZ1); test: qHTS Assay for Inhibitors of CDC-like Kinase 4 (Kinase-Glo Assay) (AID 1770); note: potency is the fitted concentration of half-maximal effect; nearly all actives have a fitted effect of over 65% in size
Dual specificity protein kinase CLK4 (Homo sapiens), sequence (Q9HAZ1 whole entry, looked up): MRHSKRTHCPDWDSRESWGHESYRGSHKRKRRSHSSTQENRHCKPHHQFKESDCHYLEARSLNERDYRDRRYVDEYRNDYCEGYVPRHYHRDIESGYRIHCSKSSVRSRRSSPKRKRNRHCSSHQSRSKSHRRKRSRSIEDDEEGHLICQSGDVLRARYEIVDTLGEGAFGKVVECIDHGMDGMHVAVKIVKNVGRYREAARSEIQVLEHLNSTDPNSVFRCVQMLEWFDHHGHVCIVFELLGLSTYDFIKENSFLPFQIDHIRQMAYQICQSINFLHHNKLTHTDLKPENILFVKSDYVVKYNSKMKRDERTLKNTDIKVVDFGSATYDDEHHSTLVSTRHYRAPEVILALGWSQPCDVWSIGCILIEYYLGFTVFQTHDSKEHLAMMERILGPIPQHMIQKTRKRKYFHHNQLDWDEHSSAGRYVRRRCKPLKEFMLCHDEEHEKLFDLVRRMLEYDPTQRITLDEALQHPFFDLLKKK
Outline: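 Inhibition was judged from remaining ATP, measured by Ultra-Glo luciferase bioluminescence after Clk4 (25 nM) had acted on RS peptide at 1 uM ATP for 4.5 hours, room temperature.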

[23] = molecular target: Dual specificity protein kinase CLK4 (Homo sapiens) (UniProt Q9HAZ1); test: qHTS Assay for Inhibitors of CDC-like Kinase 4 (ADP-Glo Assay) (AID 1771); note: potency is the fitted concentration of half-maximal effect; nearly all actives have a fitted effect of over 70% in size
Outline: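 Kinase reaction: Clk4 at 25 nM, RS repeat peptide substrate at 100 uM, ATP at 1 uM, 1 hr, room temperature. Product ADP detected as luciferase signal via ADP-Glo.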

[24] = molecular target: Dual specificity protein kinase CLK4 (Homo sapiens) (UniProt Q9HAZ1); test: qHTS Assay for Inhibitors of CDC-like Kinase 4 (ADP-FP Assay) (AID 1795); note: potency is the fitted concentration of half-maximal effect; nearly all actives have a fitted effect of over 60% in size
Outline: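 Inhibition of ADP formation by 6.25 nM Clk4 is measured using 1 uM ATP and 100 uM RS repeat peptide over one hour. Produced ADP displaces a fluorescent tracer from antibody, lowering polarization.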

[25] = molecular target: Ubiquitin carboxyl-terminal hydrolase 1 (Homo sapiens) (UniProt O94782); test: Inhibitors of USP1/UAF1: Pilot qHTS (AID 504865);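 note: rhodamine fluorescence freed from ubiquitin-rhodamine substrate followed over time; top concentration of the series differs between compounds; % is set by controls: 0 for no effect and ±100 for the full control effect; nearly all actives have a fitted effect of over 35% in size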
Outline: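 Kinetic fluorescence assay: 1nM USP1/UAF1, 15 min compound preincubation, then 150nM Ub-Rho; 480/540 nm.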

[26] = measured here: cell count channel max response
[27] = measured here: lipid channel max response

Cc1cc(NS(=O)(=O)c2cc3c(cc2N[C@@H](C)CO)NC(=O)CC3)ccc1F
inactive: Potency [1]

Cc1noc(C)c1C(=O)N1CCC2(CCCN(C(c3ccccc3)c3ccccc3)C2)CC1
10.2%: remaining proliferation (% of control), lower = more inhibition [11]
active: Potency [8] 2 µM
22.6%: activity, percent of control [10]
inactive: Potency [2] > 11.4 µM | Potency [3] | activity, negative = inhibition [4] -11.6% | Potency [5] > 46 µM | outcome [6] | Potency [7] | Potency [1] | Potency [12]
18.5%: remaining parasite growth % (stronger effect = lower value) [9]

Cc1cccc(CNc2ncnc3ccc(-c4ccc5c(c4)OCO5)cc23)c1
active: Potency [3] 0.501 µM | Potency [14] 0.316 µM | Potency [15] 2 µM | Potency [8] 0.501 µM | Potency [17] 5.01 µM
-0.18%: max response [20, 27]
inactive: Potency [2] > 11.4 µM | activity, negative = inhibition [4] -13.6% | Potency [13] > 46 µM | Potency [5] > 46 µM | outcome [6] | Potency [16] | outcome [18] | outcome [19] | activity change, negative = inhibition [20] 5.85% | Potency [1] | Potency [12]
-5.17%: max response [20, 26]

N#Cc1nc(Nc2cccc(-c3ccccc3)c2)nc(NC2CCCC2)n1
inactive: Potency [1]

COC(=O)c1ccc(O)c2ncccc12
inactive: Potency [1]

c1cncc(CNc2ncnc3ccc(-c4ccoc4)cc23)c1
active: Potency [3] 0.316 µM | Potency [17] 0.0251 µM | Potency [22] 2.82 µM | Potency [23] 1.58 µM | Potency [24] 0.794 µM
inactive: activity change, negative = inhibition [21] 2.59% | activity, negative = inhibition [4] -13.4% | Potency [13] > 46 µM | outcome [6] | Potency [7] | Potency [16] | Potency [25] | Potency [1] | Potency [12]

COc1cccc(-c2ccc3ncnc(NCc4cccs4)c3c2)c1
inactive: activity change, negative = inhibition [21] 23.9% | activity, negative = inhibition [4] -19.5% | Potency [13] > 46 µM | Potency [5] > 46 µM | outcome [6] | Potency [16] | outcome [18] | outcome [19] | activity change, negative = inhibition [20] -9.22% | Potency [1] | Potency [12]
active: Potency [3] 0.501 µM | Potency [15] 7.94 µM
-23.5%: max response [20, 27]
-18.2%: max response [20, 26]

CCCn1c(C)nc2c(NC3CCN(Cc4ccccc4)C3)nc(C)nc21 (centres undefined)
inactive: outcome [6] | Potency [1]
